A short description of the assay: inhibitors of HIV fusion peptide binding, primary screen, biochemical, uHTS, fluorescence dequenching (AID 1986). Conditions: cell-free peptide binding, 30 min, stronger effect = higher value.
[1] abbreviates: measured here: repeat confirmation average inhibition, at 18.6 µM.

The whole screen tested about 290,000 compounds, of which about 890 (0.31%) were called active. No stated cut-off is given here; in the data, active means inhibition mostly above about 52% (no sharp cut-off); inactive means mostly below about 76%. The entries come from a sample that favours actives as a whole.

Turning to `COc1cccc(C(=O)C2CCCN(C3CCOCC3)C2)c1` (centres undefined), the inhibition (at 20 µM) is 0.4% (inactive).

As for `O=C1NC(=O)N(Cc2ccc(F)cc2)C(=O)/C1=C/c1cccs1`, for the setting “at 20 µM”, the inhibition was -3.9% (inactive).

Take `COc1ccc(/C=C2/C(=O)N(Cc3ccco3)C(=O)N(C(C)C)C2=O)cc1`: under “at 20 µM”, the inhibition was 9% (inactive).

For `COc1ccc(CN2C(=O)NC(=O)/C(=C\c3ccco3)C2=O)cc1`, the inhibition (at 20 µM) is 91.3% (active).

Consider `CN(C)c1ccc(/C=C2/C(=O)NC(=O)N(Cc3ccco3)C2=O)cc1`, for which, under “at 20 µM”, the inhibition was 42.7% (inactive).

As to `Cc1cccc(N2C(=O)NC(=O)/C(=C\c3ccc4c(c3)CCCN4Cc3ccccc3)C2=O)c1`, the inhibition (at 20 µM) was 48.8% (inactive).

In the case of `O=c1[nH]c(O)c(N=Nc2ccc(SC(F)F)cc2)c(=O)[nH]1`, the inhibition (at 20 µM) was 3.1% (inactive).

As for `O=C(C1CCCN(S(=O)(=O)c2cccc3nsnc23)C1)N1CCC2(CC1)OCCO2` (centres undefined), the inhibition (at 20 µM) is -1.1% (inactive).

For the compound `O=C(C(Cc1ccccc1)NS(=O)(=O)c1ccc(F)cc1)N1CCC2(CC1)OCCO2` (centres undefined), under “at 20 µM”, the inhibition is 3.1% (inactive).

On to `NCCc1c[nH]c2ccc(OCc3ccccc3)cc12`, for which the inhibition (at 20 µM) was -1.2% (inactive).

In the case of `Cn1cc(C(=O)c2ccccc2)c2ccccc21`, for the setting “at 20 µM”, the inhibition is -2% (inactive).

For the compound `CCC(C)c1ccc(N2C(=O)NC(=O)/C(=C/c3cccn3CCOc3ccc(C)cc3)C2=O)cc1` (centres undefined), the inhibition by setting is: (at 20 µM) 65.8% (active); under setting [1], 70.7%.

As to `Cc1cc(/C=C2\C(=O)NC(=O)N(c3ccc(Cl)cc3)C2=O)c(C)n1-c1sc2c(c1C#N)CCCC2`, the inhibition by setting is: (at 20 µM) 64.4% (inactive); under setting [1], 9%.

As for `CCOC(=O)c1c(C)n(C(C)C)c2ccc(OC)cc12`, the inhibition (at 20 µM) is -1.3% (inactive).

Regarding `O=C(c1cccnc1)C1CCCN(Cc2nc(-c3cnccn3)no2)C1` (centres undefined), the inhibition (at 20 µM) is -0.9% (inactive).

In the case of `COc1ccc(N2C(=O)NC(=O)/C(=C/c3ccc([N+](=O)[O-])s3)C2=O)cc1`, where the note is “at 20 µM”, the inhibition is 35.4% (inactive).

Turning to `O=C(c1ccc(Cl)cc1)C12CN3CN(CN(C3)C1)C2`, the inhibition (at 20 µM) is 0% (inactive).

On to `CCN1/C(=C\C=C\C2=[N+](CC)c3ccccc3C2(C)C)C(C)(C)c2ccccc21`, for which, under “at 20 µM”, the inhibition is 0.5% (inactive).

As to `CCN(CC)c1ccc(/C=C2\C(=O)NC(=O)N(Cc3ccco3)C2=O)cc1`, the inhibition (at 20 µM) was 84.3% (active).

`CN1CCC(N2CC3CC(C2)c2cccc(=O)n2C3)CC1` (centres undefined): under “at 20 µM”, the inhibition is 1.9% (inactive).

As for `Cc1cccc(N2C(=O)NC(=O)/C(=C\c3cc(C)n(-c4sc5c(c4C#N)CCCC5)c3C)C2=O)c1C`, the inhibition (at 20 µM) was 22% (inactive).

Take `COc1ccccc1N1C(=O)NC(=O)/C(=C/c2ccc([N+](=O)[O-])s2)C1=O`: the inhibition (at 20 µM) was 42.7% (inactive).

For the compound `COc1cccc(CN2CC=C(c3ccc(F)cc3)CC2)c1`, the inhibition (at 20 µM) was 2.3% (inactive).

In the case of `O=C1NC(=O)N(c2ccc(F)cc2)C(=O)/C1=C/c1ccc2c(c1)CCCN2Cc1ccccc1`, the inhibition (at 20 µM) was 56.3% (active).

On to `CN1C(=O)C(=Cc2sc(=O)n(-c3ccccc3)c2N2CCCCC2)C(=O)N(C)C1=O`, for which the inhibition (at 20 µM) is 68.2% (active) and the inhibition under setting [1] amounted to 87.3%.

As for `O=C(O)C1C2c3ccccc3C(c3ccccc32)C1C(=O)Nc1ccccc1` (centres undefined), where the note is “at 20 µM”, the inhibition was 4.1% (inactive).

A word on the inhibition: it is the relative decrease from the control value, in per cent.

The values above are taken from PubChem BioAssay AID1986 (Sanford-Burnham Center for Chemical Genomics, 2009).
